Molecules are shown by their SMILES. Hit rate of the full screen: of about 310,000 compounds, about 14,000 (4.5%) showed an effect of 50% or more. The effect is printed as a negative number. Many of the other results were omitted from the sample, so strong results are more common in it than they were.
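Note: peak tail current of the secondary pulse compared with the same well before compound.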

The experiment deals with human ether-à-go-go-related gene (hERG) potassium channel (human, UniProt Q12809). Description: primary screen, population patch clamp on CHO cells stably expressing hERG; higher = less effect of the substance.
Chain of human ether-à-go-go-related gene (hERG) potassium channel (Q12809 whole entry, looked up): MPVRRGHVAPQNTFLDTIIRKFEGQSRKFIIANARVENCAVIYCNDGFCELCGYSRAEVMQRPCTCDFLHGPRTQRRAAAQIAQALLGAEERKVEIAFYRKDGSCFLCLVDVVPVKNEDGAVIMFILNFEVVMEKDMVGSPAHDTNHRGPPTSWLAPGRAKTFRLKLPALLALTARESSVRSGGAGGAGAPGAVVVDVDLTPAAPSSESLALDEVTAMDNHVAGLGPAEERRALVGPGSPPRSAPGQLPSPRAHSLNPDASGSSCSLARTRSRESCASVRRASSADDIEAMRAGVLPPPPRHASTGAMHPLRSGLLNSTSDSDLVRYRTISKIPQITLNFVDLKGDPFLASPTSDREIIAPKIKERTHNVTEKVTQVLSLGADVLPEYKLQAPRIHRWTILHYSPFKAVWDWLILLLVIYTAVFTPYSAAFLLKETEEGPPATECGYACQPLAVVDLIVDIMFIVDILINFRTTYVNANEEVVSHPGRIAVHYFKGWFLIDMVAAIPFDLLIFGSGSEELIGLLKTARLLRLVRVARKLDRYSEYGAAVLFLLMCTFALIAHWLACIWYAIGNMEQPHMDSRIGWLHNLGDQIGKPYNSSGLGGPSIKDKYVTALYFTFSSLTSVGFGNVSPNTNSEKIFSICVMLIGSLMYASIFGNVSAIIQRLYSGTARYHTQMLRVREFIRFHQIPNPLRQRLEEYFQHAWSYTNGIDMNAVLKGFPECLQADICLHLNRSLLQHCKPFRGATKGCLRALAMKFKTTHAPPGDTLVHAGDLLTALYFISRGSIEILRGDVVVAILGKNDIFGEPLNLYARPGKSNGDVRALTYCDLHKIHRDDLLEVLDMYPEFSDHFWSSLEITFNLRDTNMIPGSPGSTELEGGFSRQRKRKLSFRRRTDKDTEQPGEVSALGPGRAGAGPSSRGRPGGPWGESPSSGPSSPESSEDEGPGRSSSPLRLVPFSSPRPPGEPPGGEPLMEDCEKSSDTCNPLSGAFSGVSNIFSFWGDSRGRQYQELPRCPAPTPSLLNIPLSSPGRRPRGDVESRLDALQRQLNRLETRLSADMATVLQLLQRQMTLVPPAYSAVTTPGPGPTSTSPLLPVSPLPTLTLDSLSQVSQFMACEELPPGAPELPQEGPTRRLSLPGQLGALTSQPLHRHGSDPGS
Take `COCCNC(=O)c1cc(Sc2nnc(C)s2)nc2ccccc12`: the “hERG current change (%, negative = inhibition) at 10uM” value worked out at -18.2%.
Regarding `Cc1ccc2c(c1)C1CN(C)CCC1N2C(=O)/C=C/c1ccc2c(c1)OCO2` (stereo not drawn), the “hERG current change (%, negative = inhibition) at 10uM” value is given as -62.6%.
For `O=C(NCCN1CCOCC1)c1ccc2c(c1)N(Cc1ccc(F)cc1)C(=O)c1ccccc1S2(=O)=O` the value was 0.647%; for `COc1cc(CC(=O)N/N=C/c2ccccc2)c([N+](=O)[O-])cc1OC`, 0.219%.
For `CCN1CCN(c2oc(COc3ccc(Cl)cc3)nc2C#N)CC1` the value was -77%.
For `C#CCNC(=O)C1=C[C@@H](c2coc3ccccc3c2=O)C[C@@H](OCCCCO)O1` the value was 1.71%; for `CCN1C(=O)/C(=C/c2cnn(CC)c2C)SC1=S`, 5.73%; for `Cc1ccc(C(=O)NC(C)(COc2nonc2C)COc2nonc2C)cc1`, -40%.
Regarding `COc1ccc(C2=Nc3ccc(C)cc3C(c3ccccc3)N2CC(=O)NN)cc1` (stereo not drawn), the “hERG current change (%, negative = inhibition) at 10uM” value is listed as -23.2%.
Take `CC(C)(C)C1CCC(=NOC(=O)c2ccc(F)cc2)CC1` (stereo not drawn): the “hERG current change (%, negative = inhibition) at 10uM” value is reported as 15.7%.
The same measure for `O=C(CCC(=O)c1ccc(F)cc1)Nc1cccc(C(F)(F)F)c1`: 7.22%.
The same measure for `CC(C)n1c(N2CCN(CC(=O)Nc3ccc4c(c3)OCCO4)CC2)nc2ccccc21`: -65.4%.
For the compound `CSc1nnc2c3ccccc3n(Cc3ccccc3)c2n1`, the “hERG current change (%, negative = inhibition) at 10uM” value is listed as 25.8%.
The same measure for `Cc1cccc(C(=O)NCc2nnc3c4ccccc4c(-c4ccccc4)nn23)c1`: -4.14%.
As for `CCOC(=O)c1cnn(CCOC(=O)c2ccccc2F)c1NC(=O)c1ccccc1F`, the “hERG current change (%, negative = inhibition) at 10uM” value is on record as -15.6%.
On to `COc1ccc(-n2c(SCc3nnc(-c4ccccc4)o3)nnc2-c2ccccc2)cc1`, for which the “hERG current change (%, negative = inhibition) at 10uM” value turned out to be -29.5%.
Turning to `Cc1nc(N(C)Cc2ccccc2)c2c(C)c(C)sc2n1`, the “hERG current change (%, negative = inhibition) at 10uM” value is on record as -14.8%.
For `O=C(c1cccs1)N1CCN(c2ccc(Cl)cc2)CC1` the value was -13.4%.
For `CC(C)CN(CCCNC(=O)CN1C(=O)COc2ccc(S(=O)(=O)N3CCCCCC3)cc21)CC(C)C` the value was -52%.
As for `Cl.O=C(O)CCN1CCOCC1`, the “hERG current change (%, negative = inhibition) at 10uM” value is 19.8%.
For `O=c1cc(CN2CCN(S(=O)(=O)c3ccccc3)CC2)nc2sccn12` the value was -2.25%; for `COc1ccc(-c2oc(/N=C/N3CCOCC3)c(C#N)c2-c2ccc(OC)cc2)cc1`, 13.9%; for `Cc1sc2ncnc(NCCN3CCOCC3)c2c1C.O=C(O)C(=O)O`, -22.4%.
The same measure for `Cc1nc2ncnn2c(C)c1CCC(=O)N1CCOCC1`: 1.89%; for `CC[C@@]1(O)C(=O)OCc2c1cc1n(c2=O)Cc2cc3c(CN(C)C)c(O)ccc3nc2-1.Cl`: 13.6%; for `COc1ccc(CC2(CO)CCN(Cc3cnc(-c4ccccc4C)nc3)CC2)cc1`: -20.6%.
For `C[C@@H](NC(=O)c1nc[nH]c1C(=O)NC1CCN(C(=O)OC(C)(C)C)CC1)c1ccccc1` the value was -14.4%.
Regarding `CC(=O)c1cccc(NC(=O)NCc2cccnc2)c1`, the “hERG current change (%, negative = inhibition) at 10uM” value was 12.2%.
For `O=C(/C=C/c1cn(CC(O)CN2CCCCCC2)c2ccccc12)c1cccs1` (stereo not drawn) the value was -75.2%; for `COc1ccc(NC(=O)c2ccc(Cl)nc2)cc1S(=O)(=O)N1CCCCC1`, -59%; for `Cn1c(COc2ccc(F)cc2)nc2ccccc21`, -0.759%.
The same measure for `Cc1ccc(S(=O)(=O)CC(=O)N2CCN(c3cccc(C(F)(F)F)c3)CC2)cc1`: -50.4%; for `O=C(NCCc1ccccc1F)C1CC(=O)N(c2ccccc2)C1` (stereo not drawn): 1.17%; for `COc1ccc(CN(CC2CCCO2)C(=O)CN2C(=O)COc3ccccc32)cc1OC` (stereo not drawn): -15.8%.
As to `COc1ccc(S(=O)(=O)N2CCCCCC2)cc1C(=O)NCc1ccc(C)cc1`, the “hERG current change (%, negative = inhibition) at 10uM” value is listed as -29.1%.
For `O=C(CN1CCC(n2cnc3cc(F)ccc32)CC1)Nc1ccccc1Br` the value was -87.8%; for `CCCN(CCC)CCCNC(=O)c1cn(CC)c2ccc(S(=O)(=O)N(C)C3CCCCC3)cc2c1=O`, -74.3%; for `O=C(Nc1ccc2c(c1)C(=O)OC2)c1ccc(C(F)(F)F)cc1`, 17.3%.
For the compound `COc1ccc2c(c1)C(=O)[C@H](O)[C@@H](c1ccc(OC)c(Br)c1)O2`, the “hERG current change (%, negative = inhibition) at 10uM” value was found to be 12.9%.
The same measure for `Nn1cnnc1SCC(=O)Nc1ccc(C2CCCCC2)cc1`: 12.5%.
With `Nc1nonc1C(=O)OCC(=O)c1ccc(Cl)cc1`, the “hERG current change (%, negative = inhibition) at 10uM” value stood at 4.6%.
The same measure for `COc1ccc(C2CC(c3cccs3)=NN2c2ccc(F)cc2)cc1OC` (stereo not drawn): 26.6%.

The values are drawn from PMC4336329 (PLoS ONE, 2015).
